Source: PubChem BioAssay (NCI)
Several values for one entry are separate records, joined by “and”; a condition that tells them apart may be missing. Equal entries are not always repeated. This is part of a sample that, as a whole, favours compounds with a hit. Of some 83,000 tested, about 20% had one in any assay.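 In brief: 96-well plates, 48 h treatment, single concentration, percent growth endpoint.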 Activity calls are given as the source filed them. How the source made its calls: active means growth percent below 10; inactive means the rest.

How the values were obtained:
Test in all cases: NCI-60 one-dose screen, 48 h (100 = growth as untreated, 0 = no growth, -100 = all killed)
Conditions in all cases: 10 µM unless noted
SR leukemia = tested on: SR leukemia
RPMI-8226 leukemia = tested on: RPMI-8226 leukemia
OVCAR-8 ovarian = tested on: OVCAR-8 ovarian
OVCAR-5 ovarian = tested on: OVCAR-5 ovarian
OVCAR-4 ovarian = tested on: OVCAR-4 ovarian
SK-OV-3 ovarian = tested on: SK-OV-3 ovarian
IGROV1 ovarian = tested on: IGROV1 ovarian
OVCAR-3 ovarian = tested on: OVCAR-3 ovarian
HS 578T breast = tested on: HS 578T breast
NCI/ADR-RES ovarian = tested on: NCI/ADR-RES ovarian

Row | Structure (SMILES) | growth (SR leukemia) | growth (RPMI-8226 leukemia) | growth (OVCAR-8 ovarian) | growth (OVCAR-5 ovarian) | growth (OVCAR-4 ovarian) | growth (SK-OV-3 ovarian) | growth (IGROV1 ovarian) | growth (OVCAR-3 ovarian) | growth (HS 578T breast) | growth (NCI/ADR-RES ovarian)
1 | Cc1ccc(-c2nc([P+](c3ccccc3)(c3ccccc3)c3ccccc3)c(Nc3ccccc3)o2)cc1 | -27.1% (active) | -50.4% (active) | -21.5% (active) | 8.46% (active) | -5.24% (active) | -9.23% (active) | 15% (inactive) | -12.1% (active) | -31.1% (active) | -3.38% (active)
2 | O=C(/C=C/c1cccs1)Nc1ncc(Cc2ccc(Cl)c(Cl)c2)s1 | 32.7% (inactive) | 78.1% (inactive) | 72.7% (inactive) | 74.1% (inactive) | 66.6% (inactive) | 68.8% (inactive) | 64.1% (inactive) | 40.4% (inactive) | 62.4% (inactive) | 60.3% (inactive)
3 | O=C(Nc1ncc(Cc2cccc(C(F)(F)F)c2)s1)c1ccc(-n2cnnn2)cc1 | 61.2% (inactive) | 51.5% (inactive) | 58.5% (inactive) | 74.2% (inactive) | 33.6% (inactive) | 86.4% (inactive) | 74.6% (inactive) | 72.1% (inactive) | 79.3% (inactive) | 35.9% (inactive)
4 | CCCCn1c(C(=O)c2c[nH]c3ccccc23)n[nH]c1=S | 91.7% (inactive) | 78.7% (inactive) | 93.1% (inactive) | 133% (inactive) | 92.4% (inactive) | 88.4% (inactive) | 87.7% (inactive) | 106% (inactive) | 91% (inactive) | 107% (inactive)
5 | O=C(/C=C\c1ccc(Cl)c(Cl)c1)c1ccccc1 | 13.1% (inactive) and 106% (inactive) | -27.3% (active) and 89.4% (inactive) | 79.2% (inactive) and 98.9% (inactive) | 93.7% (inactive) and 106% (inactive) | 88.3% (inactive) | 101% (inactive) and 96.4% (inactive) | 92.7% (inactive) and 82.4% (inactive) | 93.6% (inactive) and 98% (inactive) | 111% (inactive) | 99.1% (inactive) and 105% (inactive)
6 | COC(=O)[C@H]1Cc2c([nH]c3ccccc23)[C@@H](c2cccs2)N1 | 108% (inactive) | 103% (inactive) | 104% (inactive) | 102% (inactive) | 102% (inactive) | 102% (inactive) | 101% (inactive) | 111% (inactive) | 103% (inactive) | 106% (inactive)
7 | CCN(CC)/C([O-])=c1\cccc\c1=C1\N=C(c2ccccc2)N=C1[n+]1ccc(-c2ccccc2)cc1 | 102% (inactive) | 98.4% (inactive) | 97.6% (inactive) | 87.8% (inactive) | 99.5% (inactive) | 105% (inactive) | 54.7% (inactive) | 94% (inactive) | 109% (inactive) | 98.2% (inactive)
8 | O=C1C=CC(=O)N1c1ccc2ccccc2c1 | 40.7% (inactive) and 63.4% (inactive) | 105% (inactive) and 81.3% (inactive) | 103% (inactive) and 101% (inactive) | 96.6% (inactive) and 97.9% (inactive) | 93.7% (inactive) | 107% (inactive) and 99.7% (inactive) | 101% (inactive) and 105% (inactive) | 69.7% (inactive) and 93.9% (inactive) | 93.6% (inactive) and 103% (inactive) | 99.7% (inactive) and 104% (inactive)
9 | COc1ccc(N2CCN(S(=O)(=O)c3oc(-c4ccccc4)nc3C#N)CC2)cc1 | 6.1% (active) | 41.4% (inactive) | 60.2% (inactive) | 95.2% (inactive) | 86.7% (inactive) | 113% (inactive) | 54.6% (inactive) | 73.3% (inactive) | 104% (inactive) | 91% (inactive)
10 | CC(C)(C)c1cc(C(C)(C)c2ccccc2)cc(Cc2cc(C(C)(C)c3ccccc3)cc(C(C)(C)C)c2O)c1O | -21.9% (active) | 91% (inactive) | 97.9% (inactive) | 91.8% (inactive) | 90.2% (inactive) | 105% (inactive) | 96.5% (inactive) | 106% (inactive) | 105% (inactive) | 102% (inactive)
11 | CCCCCCCCCCCCCCCC(=O)O[C@@H]1[C@@H](O)[C@@H](O)C([C@H](NC(=O)[C@@H]2C[C@@H](CCC)CN2C)[C@H](C)Cl)O[C@@H]1SC (stereo not given in full) | 98.5% (inactive) | 90.9% (inactive) | 103% (inactive) | 97.1% (inactive) | 105% (inactive) | 98.2% (inactive) | 101% (inactive) | 109% (inactive) | 122% (inactive) | 112% (inactive)
12 | Cc1c(C(=O)OCCCCOC(=O)c2c(C)n(C)c3scc[n+]23)[n+]2ccsc2n1C | 117% (inactive) | 96.1% (inactive) | 96.2% (inactive) | 83.5% (inactive) | 103% (inactive) | 103% (inactive) | 110% (inactive) | 95.3% (inactive) | 179% (inactive) | 110% (inactive)
13 | Cc1cnc(C(=O)NNc2nc3sc4c(c3c(=O)[nH]2)C(C)CCC4)cn1 (stereo not given) | 21.4% (inactive) | 29.3% (inactive) | 15.3% (inactive) | 34.7% (inactive) | 22.1% (inactive) | 16.2% (inactive) | 14.5% (inactive) | 31.5% (inactive) | 46.8% (inactive) | 11.7% (inactive)
14 | COc1cc(CNC(=O)CCCC/C=C/C(C)C)ccc1O | 91.7% (inactive) and 99% (inactive) | 100% (inactive) and 94.7% (inactive) | 109% (inactive) | 92.7% (inactive) | 93.3% (inactive) and 104% (inactive) | 117% (inactive) and 105% (inactive) | 96.8% (inactive) and 88.2% (inactive) | 84.5% (inactive) and 119% (inactive) | 91.5% (inactive) and 111% (inactive) | 113% (inactive) and 97.5% (inactive)
15 | CC1=CC=C(NC(=O)/C=C/c2ccccc2)CC1Nc1nccc(-c2cccnc2)n1 (stereo not given) | 15.3% (inactive) | 17.2% (inactive) | 61% (inactive) | 96.8% (inactive) | 70% (inactive) | 57.6% (inactive) | 54.7% (inactive) | 19.9% (inactive) | 44.5% (inactive) | 47.6% (inactive)
16 | Nc1c(C(=O)Nc2ccncc2)sc2nc3c(cc12)CCCCCCCC3 | -27.5% (active) | -49% (active) | -90.6% (active) | -75.8% (active) | -84.6% (active) | -92.1% (active) | -73.7% (active) | -81.8% (active) | -37.1% (active) | -64.8% (active)
17 | CONC1=Nc2cc(NC(N)=NCc3ccccc3)c(N(C)C3CCCCC3)cc2OC1 | -12.1% (active) | 38.5% (inactive) | 83.9% (inactive) | 65.5% (inactive) | 73.8% (inactive) | 83.5% (inactive) | 59.6% (inactive) | 77.4% (inactive) | 71.4% (inactive) | 99.8% (inactive)
18 | O=C(N=Nc1c(O)[nH]c2ccccc12)Nc1ccccc1Cl | 77.1% (inactive) | 84.8% (inactive) | 97.5% (inactive) | 93.6% (inactive) | 71% (inactive) | 94.4% (inactive) | 65.3% (inactive) | 101% (inactive) | 89.4% (inactive) | 93% (inactive)
19 | COc1ccc(-c2nn3c(-c4cc(F)c(Cl)cc4Cl)nnc3s2)cc1 | 13.1% (inactive) | 29.9% (inactive) | 67.5% (inactive) | 59.5% (inactive) | 80% (inactive) | 61.1% (inactive) | 40.6% (inactive) | 27.8% (inactive) | -20.6% (active) | 3.63% (active)
20 | CN(C)c1ccc2nc3ccc(=O)cc-3sc2c1 | 7.73% (active) and 17.9% (inactive) | 12.8% (inactive) and 13.8% (inactive) | 28.1% (inactive) and 6.61% (active) | 86.6% (inactive) and 88.5% (inactive) | 2.9% (active) | 81.7% (inactive) and 93.7% (inactive) | 50.2% (inactive) and 57.1% (inactive) | -7.17% (active) and -6.79% (active) | 79.4% (inactive) and 79.2% (inactive) | 14.7% (inactive) and 46.2% (inactive)
21 | CC(C)(C)c1cc(NC(=O)Nc2ccc(-c3cn4c(n3)sc3cc(OCCN5CCOCC5)ccc34)cc2)no1 | 9.24% (active) and 1.25% (active) | -11% (active) and 22.8% (inactive) | 13.2% (inactive) and -9.65% (active) | 56% (inactive) and 60.8% (inactive) | 59.3% (inactive) and 3.54% (active) | 45.4% (inactive) and 27.9% (inactive) | 48.3% (inactive) and 37.5% (inactive) | -43.2% (active) and 38.5% (inactive) | -2.54% (active) | 51.5% (inactive) and 23.2% (inactive)
22 | N#Cc1ccccc1-c1ccc(Cn2c(-c3cscn3)nc3c(Cl)cccc32)cc1 | 55.2% (inactive) | 48.3% (inactive) | 78.2% (inactive) | 86.8% (inactive) | 62% (inactive) | 82.6% (inactive) | 89.1% (inactive) | 63.3% (inactive) | 85.5% (inactive) | 73.3% (inactive)
23 | O=[N+]([O-])c1cc(C(F)(F)F)ccc1Sc1ccc(C(F)(F)F)cc1[N+](=O)[O-] | 7.21% (active) | 34.2% (inactive) | 85.7% (inactive) | 132% (inactive) | 44.6% (inactive) | 56% (inactive) | 77.7% (inactive) | 92.3% (inactive) | 66.3% (inactive) | 82.5% (inactive)
24 | COCCn1cc(-c2csc(-c3cn(C)c4ccc(F)cc34)n2)c2cccnc21 | 33.8% (inactive) | 67.7% (inactive) | 71.3% (inactive) | 80.7% (inactive) | 47.8% (inactive) | 92.6% (inactive) | 93.9% (inactive) | 76% (inactive) | 63.1% (inactive) | 58.6% (inactive)
